Read-out in one experiment: CD69, CD69 (gene 969)
Nature of the experiment: BSK_SAg_CD69: BioMAP Diversity Plus: SAg Assay for CD69 Biomarker Activity (AID 2283089).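 On AC50: cell surface CD69 protein quantified by ELISA with fluorescence detection.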 The settings on record: primary human HUVEC with PBMC; actives raise or lower the signal. The gist of the method:
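Endothelial/PBMC co-culture; chemical added; 24 h incubation; CD69 ELISA with fluorescence detection; bidirectional fit vs DMSO.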

Read-out in experiment [1]: Monocyte Chemoattractant Protein-1 (MCP1), CCL2 (gene 6347)
In words: BSK_SAg_MCP1: BioMAP Diversity Plus: SAg Assay for Monocyte Chemoattractant Protein-1 (MCP1) Biomarker Activity (AID 2283090). The following applies: primary human HUVEC with PBMC; actives raise or lower the signal. A digest of the protocol:
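Values derive from bidirectional fitting of ELISA-measured MCP1 against DMSO controls. Readings were taken 24 h after dosing human vascular endothelial cells co-cultured with peripheral blood mononuclear cells under superantigen stimulation.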

Read-out in experiment [2]: E-selectin (Homo sapiens) (UniProt P16581)
In words: BSK_SAg_Eselectin: BioMAP Diversity Plus: SAg Assay for Eselectin Biomarker Activity (AID 2283091). The settings on record: primary human HUVEC with PBMC; actives raise or lower the signal. A digest of the protocol: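 Primary human endothelial cells and peripheral blood mononuclear cells were co-cultured and exposed to chemical for 24 hours. E-selectin levels were then quantified by ELISA, with bidirectional curve fitting normalised to DMSO controls.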

Read-out in experiment [3]: Monokine induced gamma interferon (MIG), CXCL9 (gene 4283)
In words: BSK_SAg_MIG: BioMAP Diversity Plus: SAg Assay for Monokine induced gamma interferon (MIG) Biomarker Activity (AID 2283092). The settings on record: primary human HUVEC with PBMC; actives raise or lower the signal. The gist of the method:
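Measures CXCL9 protein by ELISA in a human vascular primary-cell co-culture (umbilical vein endothelium with PBMC) 24 h after chemical addition. Activity is scored up or down from the DMSO control.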

A short description of experiment [4]: BSK_SAg_PBMCCytotoxicity: PBMC Cytotoxicity Assessment in the BioMAP Diversity Plus: SAg Assay (AID 2283093).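 Further: PBMC viability measured as Alamar Blue reduction fluorescence at 546/580 nm; fitted both ways against DMSO so a hit may be loss or gain of signal.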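 On AC50: PBMC superantigen activated with SEB plus TSST-1 one hour after compound addition.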 The following applies: primary human HUVEC with PBMC. The gist of the method:
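Alamar Blue reduction (6 h, 546/580 nm) reports PBMC cytotoxicity after 90 h superantigen activation (SEB, TSST-1; 20 ng/mL final each) with 1 h compound pre-treatment. Gain or loss of signal fitted versus DMSO.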

Experiment [5] in a line: BSK_SAg_Proliferation: Cell Proliferation Assessment in the BioMAP Diversity Plus: SAg Assay (AID 2283095).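 Further: relative cell number as total protein by SRB absorbance in sub-confluent culture.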 The following applies: primary human HUVEC with PBMC. A digest of the protocol:
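Absorbance of sulforhodamine B at 560 nm reports total protein in a human vascular endothelial/PBMC co-culture after 96 h chemical exposure. Gain or loss of signal is fitted in both directions against DMSO.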

The nature of experiment [6]: BSK_SAg_SRB: Viability Assessment in the BioMAP Diversity Plus: SAg Assay (AID 2283096).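 Further: cells read one day after compound addition; hits may be either gain or loss of signal compared with DMSO.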 The following applies: primary human HUVEC with PBMC. The gist of the method: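 This overt-cytotoxicity endpoint quantifies protein in human endothelial/PBMC co-cultures at 24 h using SRB absorbance (560 nm) after trichloroacetic acid fixation. Values reflect signal change from the DMSO negative control, fitted bidirectionally.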

Experiment [7] has as its target human CYP19A1, CYP19A1 (gene 1588) (UniProt P11511). In words: NVS_ADME_hCYP19A1: NovaScreen (NVS) CYP450-related Enzyme Activity (ADME) Assay for human CYP19A1 (AID 2283098; active means hit-call score of the fitted dose curve at least 0.9, where 1 is the maximum). The gist of the method:
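Compounds were first screened at 10 uM in duplicate against purified enzyme, with a fluorogenic substrate and fluorescence intensity detection after 0.5 h. Inhibition appears as reduced signal against acetonitrile control.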

Experiment [8] has as its target Cytochrome P450 2C18 (Homo sapiens) (UniProt P33260). Nature of the experiment: NVS_ADME_hCYP2C18: NovaScreen (NVS) CYP450-related Enzyme Activity (ADME) Assay for human CYP2C18 (AID 2283103). A digest of the protocol: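 Enzyme activity measured by fluorescence 0.5 h after compound addition, using recombinant CYP2C18 and a specific substrate. Actives from duplicate 10 uM screening were retested in concentration series (top 20 uM); acetonitrile served as negative baseline.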

Experiment [9] concerns the target Cytochrome P450 2C19 (Homo sapiens) (UniProt P33261). In words: NVS_ADME_hCYP2C19: NovaScreen (NVS) CYP450-related Enzyme Activity (ADME) Assay for human CYP2C19 (AID 2283113; active means hit-call score of the fitted dose curve at least 0.9, where 1 is the maximum;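 further: potency for inhibition seen as loss of fluorescent signal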). The gist of the method:
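Chemicals first screened in duplicate at 10 uM against recombinant human enzyme produced in insect cells; confirmed actives then run as concentration series. Fluorogenic substrate turnover read by fluorescence after 1 h, normalised to acetonitrile.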

Experiment [10] has as its target human CYP2B6, CYP2B6 (gene 1555) (UniProt P20813). In words: NVS_ADME_hCYP2B6: NovaScreen (NVS) CYP450-related Enzyme Activity (ADME) Assay for human CYP2B6 (AID 2283101; active means hit-call score of the fitted dose curve at least 0.9, where 1 is the maximum). A digest of the protocol: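 Recombinant protein, specific fluorescent substrate, read at 1 h post-dosing. Primary: single 10 uM, duplicate; follow-up: concentration series. Activity = signal loss vs acetonitrile baseline, with positive and negative controls on every plate.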

Experiment [11] concerns the target human CYP2C9, CYP2C9 (gene 1559) (UniProt P11712). In words: NVS_ADME_hCYP2C9: NovaScreen (NVS) CYP450-related Enzyme Activity (ADME) Assay for human CYP2C9 (AID 2283108; active means hit-call score of the fitted dose curve at least 0.9, where 1 is the maximum). The gist of the method:
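Cell-free assay of recombinant human CYP2C9 produced in Sf9 cells, with enzyme activity read by fluorescence intensity 0.75 h after compound addition. Loss of signal versus an acetonitrile negative control indicates inhibition. Primary screen used 10 uM in duplicate; actives were retested in concentration series.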

Experiment [12] deals with human CYP1A1, CYP1A1 (gene 1543) (UniProt P04798). In words: NVS_ADME_hCYP1A1: NovaScreen (NVS) CYP450-related Enzyme Activity (ADME) Assay for human CYP1A1 (AID 2283100; active means hit-call score of the fitted dose curve at least 0.9, where 1 is the maximum). The gist of the method: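 Compounds first went through duplicate single-concentration testing at 10 uM against purified CYP1A1. Those passing a threshold such as 30% inhibition entered singleton dose-response, highest concentration 20 uM. Signal was fluorescence measured after 1 hour.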
human CYP1A1, CYP1A1 (gene 1543), sequence (P04798 whole entry, looked up): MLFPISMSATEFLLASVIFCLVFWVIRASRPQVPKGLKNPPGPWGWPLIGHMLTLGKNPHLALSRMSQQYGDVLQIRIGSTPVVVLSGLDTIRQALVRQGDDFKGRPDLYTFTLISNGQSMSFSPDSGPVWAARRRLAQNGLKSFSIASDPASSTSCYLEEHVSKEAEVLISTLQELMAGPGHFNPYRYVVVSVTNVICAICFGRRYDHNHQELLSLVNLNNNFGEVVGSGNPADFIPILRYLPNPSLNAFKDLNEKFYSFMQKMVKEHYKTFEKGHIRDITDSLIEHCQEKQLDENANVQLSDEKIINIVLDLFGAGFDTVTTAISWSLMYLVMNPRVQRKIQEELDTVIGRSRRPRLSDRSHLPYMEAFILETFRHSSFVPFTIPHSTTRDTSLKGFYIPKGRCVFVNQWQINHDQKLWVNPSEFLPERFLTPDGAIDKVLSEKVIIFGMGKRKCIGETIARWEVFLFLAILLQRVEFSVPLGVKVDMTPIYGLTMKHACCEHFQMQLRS

In experiment [13] the target is human CYP2J2, CYP2J2 (gene 1573) (UniProt P51589). Nature of the experiment: NVS_ADME_hCYP2J2: NovaScreen (NVS) CYP450-related Enzyme Activity (ADME) Assay for human CYP2J2 (AID 2283106; active means hit-call score of the fitted dose curve at least 0.9, where 1 is the maximum). A digest of the protocol: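 Chemicals were first tested at 10 uM in duplicate, and hits meeting criteria such as 30% inhibition were run in singleton concentration series with a 20 uM top concentration. Enzyme activity of recombinant CYP2J2 was measured by fluorescence after 1 h, relative to acetonitrile.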
human CYP2J2, CYP2J2 (gene 1573), sequence (P51589 whole entry, looked up): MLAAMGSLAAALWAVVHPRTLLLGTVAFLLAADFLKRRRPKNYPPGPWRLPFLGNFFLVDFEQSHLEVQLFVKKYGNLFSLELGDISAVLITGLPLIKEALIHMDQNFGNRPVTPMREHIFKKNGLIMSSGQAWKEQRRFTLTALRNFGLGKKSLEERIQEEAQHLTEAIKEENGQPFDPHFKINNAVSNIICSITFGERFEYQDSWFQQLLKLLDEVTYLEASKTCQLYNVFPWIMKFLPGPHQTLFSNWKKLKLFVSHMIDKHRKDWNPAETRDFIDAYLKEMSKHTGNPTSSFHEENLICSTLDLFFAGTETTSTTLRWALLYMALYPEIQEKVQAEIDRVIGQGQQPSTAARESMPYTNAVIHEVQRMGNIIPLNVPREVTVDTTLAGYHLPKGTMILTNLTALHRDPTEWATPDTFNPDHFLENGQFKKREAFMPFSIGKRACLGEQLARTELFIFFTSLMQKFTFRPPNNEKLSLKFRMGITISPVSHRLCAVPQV

The target in experiment [14] is human CYP2D6, CYP2D6 (gene 1565) (UniProt P10635). In words: NVS_ADME_hCYP2D6: NovaScreen (NVS) CYP450-related Enzyme Activity (ADME) Assay for human CYP2D6 (AID 2283107; active means hit-call score of the fitted dose curve at least 0.9, where 1 is the maximum). A digest of the protocol:
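Compounds were first tested in duplicate at 10 uM against recombinant enzyme produced in insect cells, with substrate turnover measured by fluorescence after 1 hour. Decreased signal, referenced to acetonitrile vehicle, was taken as reduced enzyme activity. Active chemicals went on to concentration-response testing.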

Each structure is given as a SMILES string. Records with an inconclusive call do not appear. Active and inactive are the calls of the source. How the source made its calls, unless noted: active means hit-call score of the fitted dose curve at least 0.9, where 1 is the maximum; inactive means score below 0.9.

E-selectin (Homo sapiens), sequence (P16581 whole entry, looked up): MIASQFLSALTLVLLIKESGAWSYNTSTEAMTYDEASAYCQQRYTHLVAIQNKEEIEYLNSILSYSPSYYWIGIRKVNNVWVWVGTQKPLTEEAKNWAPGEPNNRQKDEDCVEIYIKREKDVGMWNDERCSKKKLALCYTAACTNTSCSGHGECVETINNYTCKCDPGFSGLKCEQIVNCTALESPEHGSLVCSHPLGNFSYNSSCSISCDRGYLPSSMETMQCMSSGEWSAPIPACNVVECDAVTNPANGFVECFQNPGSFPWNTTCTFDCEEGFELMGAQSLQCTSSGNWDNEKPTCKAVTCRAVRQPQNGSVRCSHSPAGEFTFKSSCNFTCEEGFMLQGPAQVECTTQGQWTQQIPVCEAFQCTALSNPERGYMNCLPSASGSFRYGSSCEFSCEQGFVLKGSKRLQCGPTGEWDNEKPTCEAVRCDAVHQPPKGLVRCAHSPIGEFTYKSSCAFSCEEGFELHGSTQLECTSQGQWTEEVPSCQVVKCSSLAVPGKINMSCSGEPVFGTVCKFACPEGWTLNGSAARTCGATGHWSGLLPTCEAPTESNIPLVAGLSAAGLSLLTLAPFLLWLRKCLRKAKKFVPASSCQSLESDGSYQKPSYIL
human CYP19A1, CYP19A1 (gene 1588), sequence (P11511 whole entry, looked up): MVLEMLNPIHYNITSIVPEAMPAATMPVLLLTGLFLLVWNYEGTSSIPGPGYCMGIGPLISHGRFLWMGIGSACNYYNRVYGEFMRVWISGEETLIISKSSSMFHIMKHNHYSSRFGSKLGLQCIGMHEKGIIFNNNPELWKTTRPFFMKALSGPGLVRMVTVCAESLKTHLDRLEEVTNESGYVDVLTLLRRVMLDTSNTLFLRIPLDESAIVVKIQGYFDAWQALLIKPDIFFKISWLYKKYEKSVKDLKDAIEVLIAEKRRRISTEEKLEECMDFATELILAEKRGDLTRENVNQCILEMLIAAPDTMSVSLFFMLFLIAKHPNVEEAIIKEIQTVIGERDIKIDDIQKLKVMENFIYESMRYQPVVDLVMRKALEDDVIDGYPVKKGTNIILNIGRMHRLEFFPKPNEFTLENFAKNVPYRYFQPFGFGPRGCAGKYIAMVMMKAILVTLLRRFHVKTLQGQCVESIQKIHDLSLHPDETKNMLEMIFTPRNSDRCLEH
human CYP2C9, CYP2C9 (gene 1559), sequence (P11712 whole entry, looked up): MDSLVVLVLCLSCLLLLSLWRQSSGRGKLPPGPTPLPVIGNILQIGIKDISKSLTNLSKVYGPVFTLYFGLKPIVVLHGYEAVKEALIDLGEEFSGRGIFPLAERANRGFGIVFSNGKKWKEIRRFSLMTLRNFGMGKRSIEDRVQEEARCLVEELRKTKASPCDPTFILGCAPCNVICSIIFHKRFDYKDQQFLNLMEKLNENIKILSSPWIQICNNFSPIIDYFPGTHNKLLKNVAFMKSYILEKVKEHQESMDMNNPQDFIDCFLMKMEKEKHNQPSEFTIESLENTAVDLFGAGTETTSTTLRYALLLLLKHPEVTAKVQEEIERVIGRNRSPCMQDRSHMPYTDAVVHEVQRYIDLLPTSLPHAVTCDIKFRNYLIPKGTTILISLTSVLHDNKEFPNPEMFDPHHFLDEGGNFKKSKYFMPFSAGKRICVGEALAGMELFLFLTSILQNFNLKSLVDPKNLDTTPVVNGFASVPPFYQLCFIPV
Cytochrome P450 2C18 (Homo sapiens), sequence (P33260 whole entry, looked up): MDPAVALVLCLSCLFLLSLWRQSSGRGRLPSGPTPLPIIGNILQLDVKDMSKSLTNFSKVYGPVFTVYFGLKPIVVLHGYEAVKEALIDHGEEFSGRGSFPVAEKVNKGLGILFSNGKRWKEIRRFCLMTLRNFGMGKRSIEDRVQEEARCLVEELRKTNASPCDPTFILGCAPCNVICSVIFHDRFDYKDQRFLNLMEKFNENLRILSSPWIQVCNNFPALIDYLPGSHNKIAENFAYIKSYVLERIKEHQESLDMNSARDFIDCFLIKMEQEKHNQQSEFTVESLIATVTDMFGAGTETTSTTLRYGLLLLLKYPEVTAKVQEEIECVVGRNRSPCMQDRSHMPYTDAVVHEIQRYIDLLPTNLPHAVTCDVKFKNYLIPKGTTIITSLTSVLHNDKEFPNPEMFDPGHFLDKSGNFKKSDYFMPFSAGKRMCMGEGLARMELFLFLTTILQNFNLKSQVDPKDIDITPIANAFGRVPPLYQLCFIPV
human CYP2B6, CYP2B6 (gene 1555), sequence (P20813 whole entry, looked up): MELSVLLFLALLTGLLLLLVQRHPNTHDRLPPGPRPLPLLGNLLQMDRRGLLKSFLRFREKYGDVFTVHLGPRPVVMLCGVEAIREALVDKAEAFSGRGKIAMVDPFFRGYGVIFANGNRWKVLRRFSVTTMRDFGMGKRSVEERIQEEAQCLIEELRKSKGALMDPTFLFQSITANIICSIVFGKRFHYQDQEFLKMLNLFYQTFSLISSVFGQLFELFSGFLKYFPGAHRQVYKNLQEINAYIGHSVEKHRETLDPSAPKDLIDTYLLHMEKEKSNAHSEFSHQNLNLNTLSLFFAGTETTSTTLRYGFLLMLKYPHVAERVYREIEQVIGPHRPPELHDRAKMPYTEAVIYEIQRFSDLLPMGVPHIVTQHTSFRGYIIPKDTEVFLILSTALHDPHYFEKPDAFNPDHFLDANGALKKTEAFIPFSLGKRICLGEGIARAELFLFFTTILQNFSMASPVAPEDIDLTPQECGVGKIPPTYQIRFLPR
human CYP2D6, CYP2D6 (gene 1565), sequence (P10635 whole entry, looked up): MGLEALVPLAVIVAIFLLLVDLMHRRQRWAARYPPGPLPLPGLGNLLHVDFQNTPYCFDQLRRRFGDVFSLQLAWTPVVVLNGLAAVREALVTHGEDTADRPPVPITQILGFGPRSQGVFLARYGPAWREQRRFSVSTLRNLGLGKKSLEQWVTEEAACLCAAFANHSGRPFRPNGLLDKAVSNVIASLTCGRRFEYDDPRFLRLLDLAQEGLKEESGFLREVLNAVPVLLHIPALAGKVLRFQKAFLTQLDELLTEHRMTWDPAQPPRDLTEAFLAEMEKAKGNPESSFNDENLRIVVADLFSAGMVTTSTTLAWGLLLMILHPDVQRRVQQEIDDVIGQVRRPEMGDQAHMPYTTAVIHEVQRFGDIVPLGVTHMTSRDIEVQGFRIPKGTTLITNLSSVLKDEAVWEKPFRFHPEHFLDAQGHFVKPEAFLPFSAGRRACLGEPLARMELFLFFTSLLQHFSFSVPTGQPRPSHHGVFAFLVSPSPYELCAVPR

On to `CN=C=S`, for which the outcome in the experiment with CD69, CD69 (gene 969) is “inactive”; in experiment [3], “inactive”; in [4], “inactive”; in [6], “inactive”; in experiment [7], “inactive”. Moreover, the AC50 is 20 µM (active) in [1], 12 µM (active) in experiment [2] and 13.7 µM (active) in [5].
With `CO/N=C(/C1=NOCCO1)c1ccccc1Oc1ncnc(Oc2ccccc2Cl)c1F`, the AC50 in the experiment with CD69, CD69 (gene 969) is 9.36 µM (active); in experiment [1], 27.2 µM (active); in experiment [2] it was 12.7 µM (active); in [3] it was 34.7 µM (active); in experiment [4], 1.98 µM (active); in experiment [5], 15.8 µM (active). For the same molecule, the AC50 was 18.3 µM (active) in [6], 0.933 µM (active) in experiment [8] and 1.41 µM (active) in [9].
As for `CCN(CC)c1nc(C)cc(OP(=S)(OC)OC)n1`, the AC50 was 3.97 µM (active) in the experiment with CD69, CD69 (gene 969); 10.5 µM (active) in [2]; 37 µM (active) in experiment [5]; 4.4 µM (active) in [10]; 7.09 µM (active) in experiment [11]; 0.773 µM (active) in experiment [9]. The result in experiment [1], in experiment [3], in experiment [4], in experiment [6] and in experiment [7] was inactive.
Take `CC(C)Oc1cccc(NC(=O)c2ccccc2C(F)(F)F)c1`: the outcome with CD69, CD69 (gene 969) is “inactive”; in experiment [1] it was “inactive”; in experiment [2], “inactive”; in [3], “inactive”; in experiment [4], “inactive”; in [5] it was “inactive”. Besides, in experiment [7], the molecule was called inactive. Also, the AC50 is 15.1 µM (active) in [6], 2.66 µM (active) in [8], 3.19 µM (active) in [11] and 4.9 µM (active) in experiment [9].
Turning to `O=C(Nc1ccccc1-c1ccc(Cl)cc1)c1cccnc1Cl`, the outcome is “inactive” with CD69, CD69 (gene 969); “inactive” in experiment [1]; “inactive” in experiment [2]; “inactive” in experiment [3]; “inactive” in experiment [4]; “inactive” in [5]. In experiment [6], the result was inactive. The AC50 in experiment [9] is 0.661 µM (active).
In the case of `CCOP(=S)(OCC)Oc1nc(Cl)n(C(C)C)n1`, the outcome with CD69, CD69 (gene 969) was “inactive”; in experiment [1] it was “inactive”; in [2], “inactive”; in experiment [3] it was “inactive”; in experiment [4], “inactive”; in experiment [5] it was “inactive”. Besides, in experiment [6], the result was inactive. Also, the figures for the AC50 in experiment [10] and in experiment [9] were 1 µM (active) and 0.317 µM (active), respectively.
As for `COc1ccc(-c2ccccc2)cc1NNC(=O)OC(C)C`, the outcome was “inactive” with CD69, CD69 (gene 969); “inactive” in experiment [1]; “inactive” in experiment [2]; “inactive” in [3]; “inactive” in [4]; “inactive” in experiment [5]. The result in experiment [6] and in experiment [14] was inactive. In addition, the AC50 was 0.597 µM (active) in experiment [12]; 0.684 µM (active) in experiment [8]; 0.407 µM (active) in experiment [13]; 1.07 µM (active) in [11]; 0.447 µM (active) in experiment [9].
Consider `Cc1cnc(C2=NC(C)(C(C)C)C(=O)N2)c(C(=O)O)c1` (stereo unspecified), for which the outcome in the experiment with CD69, CD69 (gene 969) was “inactive”; in experiment [1], “inactive”; in experiment [2], “inactive”; in [3], “inactive”; in experiment [4], “inactive”; in [5] it was “inactive”. Besides, the result in [6] was inactive.

Source of the values: PubChem BioAssay (EPA / NIEHS).
